From PubChem BioAssay (NCI) come the findings set out here.

The structures appear in SMILES notation. This is part of a sample that, as a whole, favours compounds with a hit. Of some 83,000 tested, about 20% had one in any assay.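 Negative percent growth values reflect cell death: -40 means 40% of the cells present at the start died, and -100 means all died.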 Unmarked numbers belong to inactive results. Active and inactive are the calls of the source. Rule for the calls: active = growth percent below 10; inactive = the rest.

Holding throughout (assay): NCI-60 one-dose screen, 48 h (100 = growth as untreated, 0 = no growth, -100 = all killed)
Common to all, as to conditions: 10 µM unless noted

The test system of assay [1] is EKVX NSCLC.
The test system of assay [2] is SN12C renal.
The subject of assay [3] is UO-31 renal.
Assay [4] relates to TK-10 renal.
The subject of assay [5] is ACHN renal.
The test system of assay [6] is CAKI-1 renal.
In assay [7] the test system is MOLT-4 leukemia.
The subject of assay [8] is SR leukemia.
The subject of assay [9] is OVCAR-8 ovarian.
The test system of assay [10] is OVCAR-5 ovarian.
In assay [11] the test system is OVCAR-4 ovarian.
For assay [12], the system named is SK-OV-3 ovarian.
Assay [13] deals with IGROV1 ovarian.
Assay [14] relates to OVCAR-3 ovarian.
Assay [15] has as its system HS 578T breast.
Assay [16] relates to NCI/ADR-RES ovarian.
The test system of assay [17] is T-47D breast.
Assay [18] deals with CCRF-CEM leukemia.
For assay [19], the system named is RPMI-8226 leukemia.
Assay [20] has as its system A498 renal.

With `COc1cc(/C=C/C(=O)c2ccc(C(F)(F)F)cc2)ccc1Oc1nc(NCCO)nc(N2CCOCC2)n1`, the growth was 93.7% in [1]; 86.9% in assay [2]; 70.5% in assay [3]; 111% in assay [4]; 86.2% in assay [5]; 82.7% in [6]. In addition, the growth is 3.51% (active) in assay [7]; -8.21% (active) in [8]; 95.9% in assay [9]; 101% in assay [10]; 96% in assay [11]; 101% in assay [12]. Also, the growth is 92.5% in assay [13]; 109% in assay [14]; 82% in assay [15]; 96.7% in assay [16]; 83.5% in assay [17].

For the molecule `COc1ccc(/C=N/NC(=O)c2[nH]c3ccc(Br)cc3c2-c2ccccc2)o1`, the growth in assay [1] is 37.8%; in assay [2], 43.3%; in assay [3], 46.1%; in assay [4] it was 94.5%; in assay [5], 28.1%; in assay [18] it was 15.4%. Besides, the growth in assay [7] is 17%; in [8], 17.7%; in assay [19] it was 12.5%; in assay [9], -12.2% (active); in assay [10], 39.9%; in [11], 68%. Further, the growth in assay [12] was 38.1%; in [13], 19.7%; in assay [14], 16.6%; in [15] it was 11.5%; in [16], 19.9%; in assay [17] it was 78.4%.

Take `COc1cc2nc(-c3ccc(C(F)(F)F)cc3)cc(OCCCNCC3CCCO3)c2cc1OC` (stereo unspecified): the growth was 61.5% in assay [1]; 46.2% in [2]; 35.9% in assay [3]; 31.9% in assay [5]; 8.44% (active) in assay [6]; 17.9% in [20]. In addition, the growth in [18] is 28.6%; in assay [7] it was 14.3%; in [8] it was 8.68% (active); in assay [19], -13.1% (active); in assay [9], 35.6%; in assay [10] it was 40.6%. In addition, the growth was 62.4% in [11]; 86.2% in assay [12]; 28.5% in assay [13]; 65.4% in [14]; 55.6% in assay [15]; 41.4% in assay [16]. The growth in [17] was 38%.

Consider `N#Cc1c(-c2ccc(Cl)cc2)nc(SCc2ccccc2)nc1N1CCNCC1`, for which the growth is 71.6% in assay [1]; 54.9% in assay [2]; 53% in assay [3]; 96% in [4]; 47.8% in assay [5]; 79.7% in [20]. Moreover, the growth in [18] was 45.9%; in assay [8] it was -24.8% (active); in [19], 23%; in [9], 65.6%; in assay [10] it was 92.1%; in [11] it was 85.2%. Also, the growth was 113% in [12]; 46.9% in [13]; 50% in [14]; 91.1% in [15]; 65.6% in assay [16]; 65.6% in assay [17].

Regarding `CN(C)c1ccc(/C=C2\Cc3c(F)ccc(Br)c3C2=O)cc1`, the growth in assay [1] is 80.5%; in [2] it was 98.2%; in assay [3], 77%; in assay [4] it was 140%; in [5], 84.8%; in assay [6], 82%. Besides, the growth in assay [18] was 94.2%; in assay [8], 76%; in assay [19] it was 93.1%; in assay [9], 96.5%; in [10] it was 107%; in [11], 35.9%. For the same molecule, the growth in assay [12] was 97.7%; in assay [13], 56.5%; in assay [14] it was 101%; in [15], 92.2%; in [16], 91%; in [17], 54.2%.

In the case of `N/C(=N\c1nc2c(Br)cccc2s1)C(Br)Br`, the growth in assay [1] is 16.4%; in [2], 18%; in assay [3], 4.29% (active); in assay [5], -40.4% (active); in assay [6] it was -19.6% (active); in [20] it was 0.53% (active). Moreover, the growth in [18] is -1.73% (active); in [7], -2.89% (active); in assay [8] it was -24% (active); in assay [19], -16.5% (active); in assay [9], -18% (active); in assay [10] it was 8.49% (active). Besides, the growth in [11] is 43.2%; in [12] it was 53%; in assay [13], -67.6% (active); in assay [14], -27.4% (active); in assay [15], 6.83% (active); in assay [16], 6.58% (active). Besides, the growth in assay [17] was 33.1%.

On to `O=C(N/N=C/c1ccc(Br)s1)c1[nH]c2ccc(Br)cc2c1-c1ccccc1`, for which the growth is 40.9% in assay [1]; 56.3% in assay [2]; 48.6% in assay [3]; 109% in assay [4]; 26.7% in assay [5]; 22.8% in assay [6]. The growth is 14.2% in [7]; 10.1% in [8]; 5.48% (active) in assay [19]; 2.61% (active) in assay [9]; 52% in assay [10]; 71.1% in assay [11]. The growth in assay [12] was 40.6%; in [13], 18.1%; in [14] it was 9.72% (active); in assay [15], 23.6%; in assay [16] it was 16.6%; in [17] it was 75.7%.

Take `O=C1Nc2ccc(Cl)cc2/C1=C/c1ccc(OCC(=O)c2ccc(Br)cc2)cc1`: the growth is 81.6% in assay [1]; 93.5% in assay [2]; 73.4% in assay [3]; 88.4% in assay [5]; 76.1% in [6]; 107% in assay [20]. Further, the growth in assay [18] is 102%; in [7] it was 95.6%; in assay [8], 103%; in assay [19], 101%; in assay [9], 96%; in assay [10] it was 93.2%. Also, the growth was 91.7% in assay [11]; 79.9% in assay [12]; 63% in assay [13]; 90.3% in assay [14]; 89.3% in [15]; 93.3% in assay [16]. Moreover, the growth in assay [17] was 84.2%.
